Assay [1] in a line: NCI Yeast Anticancer Drug Screen. Data for the rad50 strain (AID 155).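 Also: 0% = growth of vehicle-only cultures of the same strain.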 Conditions: S. cerevisiae rad50 strain growth inhibition; at 50.0 µM; stronger effect = higher value. In outline:
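Readout: growth inhibition relative to vehicle-treated cultures. Compound exposure was carried out in a genetically defined yeast strain deficient in DNA damage repair.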

Assay [2] can be described thus: NCI Yeast Anticancer Drug Screen. Data for the mec2-1 strain (AID 157). The conditions noted are these: S. cerevisiae mec2-1 strain, at 50.0 µM, stronger effect = higher value. In outline: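 Each compound was tested on mec2-1 yeast, a strain altered in DNA damage repair or cell cycle control. Growth inhibition is reported relative to vehicle.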
Assay [3] can be described thus: NCI Yeast Anticancer Drug Screen. Data for the sgs1 mgt1 strain (AID 161).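 Also: 0% = growth of cultures given vehicle only.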 Conditions: S. cerevisiae sgs1 mgt1 strain, at 50.0 µM, stronger effect = higher value. In outline:
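Inhibition of yeast growth, normalised to vehicle-treated controls, is reported for a strain bearing genetic alterations in DNA damage repair.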

A short description of assay [4]: NCI Yeast Anticancer Drug Screen. Data for the cln2 rad14 strain (AID 165).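 Also: 0% = growth equal to vehicle treated cultures.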 The conditions noted are these: S. cerevisiae cln2 rad14 strain, at 50.0 µM, stronger effect = higher value. In outline: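 Test compounds were added to cln2 rad14 yeast cultures; inhibition of growth was then determined by comparison with vehicle treatment.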
A short description of assay [5]: NCI Yeast Anticancer Drug Screen. Data for the bub3 strain (AID 167). Conditions: S. cerevisiae bub3 mutant strain, at 50.0 µM, stronger effect = higher value. In outline: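 Readout: yeast growth inhibition, expressed relative to vehicle-only wells. The test organism is a mutant strain from a panel with lesions in DNA repair or checkpoint genes.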
A short description of assay [6]: NCI Yeast Anticancer Drug Screen. Data for the mlh1 rad18 strain (AID 175). The conditions noted are these: S. cerevisiae mlh1 rad18 strain growth inhibition; at 50.0 µM; stronger effect = higher value. In outline: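 Inhibition values reflect reduced growth of mutant yeast versus vehicle-treated controls following compound exposure; the mutations affect DNA damage repair.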

Compounds without any hit were thinned out: in the full panel of roughly 79,000, 15% have a hit. Unmarked numbers belong to inactive results. Active and inactive are the calls of the source. Rule as the data show it: active = growth inhibition above about 70%; inactive = the rest.

Take `O=C(O)C(=O)Cc1ccccc1`: the growth inhibition in assay [1] is 11.2%; in assay [2], -14.2%; in assay [3] it was -4.85%; in assay [4], 19.9%; in assay [5] it was 0.85%; in assay [6], 14.9%.
For `ClCC/C(=C(/Cl)c1ccccc1)c1ccccc1`, the growth inhibition in assay [1] is -0.65%; in assay [2], 5.6%; in assay [3] it was 6.65%; in assay [4] it was 4.8%; in assay [5], -14.3%; in assay [6], 3.1%.
Take `O=[N+]([O-])c1ccc(Cl)c(N=Nc2ccccn2)c1`: the growth inhibition in assay [1] was 20.2%; in assay [2] it was -14.9%; in assay [3], 21.4%; in assay [4], -36.9%; in assay [5], -10%; in assay [6] it was 18.6%.
Take `COC(=O)c1ccc(/C=C2\N=C(C)OC2=O)cc1`: the growth inhibition was -17.9% in assay [1]; -28.6% in assay [2]; 0.6% in assay [3]; 12.2% in assay [4]; -22.8% in assay [5]; -17.9% in assay [6].
Turning to `O=C(Oc1cccc2ccccc12)c1cccnc1`, the growth inhibition in assay [1] was -1.45%; in assay [2] it was -2%; in assay [3], 6.4%; in assay [4] it was -38%; in assay [5] it was 19.7%; in assay [6], 31.3%.
As to `COc1cc2c(c(O)c1C)C(=O)CC(c1ccccc1)O2` (stereo unspecified), the growth inhibition in assay [1] was 15.4%; in assay [2] it was -46.3%; in assay [3], 16%; in assay [4] it was 2.15%; in assay [5], -4.25%; in assay [6], 11.7%.
In the case of `O=C1c2ccc([N+](=O)[O-])cc2C(=O)N1CC(F)(F)F`, the growth inhibition is -0.9% in assay [1]; 8.35% in assay [2]; 10.6% in assay [3]; 14.8% in assay [4]; -3% in assay [5]; 3.8% in assay [6].
On to `CCOC(=O)CC1CN(C(=O)c2ccccc2)CCC12OCCO2` (stereo unspecified), for which the growth inhibition in assay [1] was -3.4%; in assay [2], -4.3%; in assay [3] it was -4%; in assay [4], -5.05%; in assay [5], -2.35%; in assay [6], -5.3%.
Regarding `COC(=N)Cc1cc(OC)cc(OC)c1`, the growth inhibition in assay [1] is -2.45%; in assay [2], 6.4%; in assay [3], 7.45%; in assay [4] it was -12.7%; in assay [5] it was 21.2%; in assay [6] it was -6.6%.
On to `O=c1[nH]c2ccccc2c2ccc(Br)cc12`, for which the growth inhibition in assay [1] was 17.4%; in assay [2], -6.1%; in assay [3], -2.65%; in assay [4] it was 7.3%; in assay [5], -3%; in assay [6] it was 18.5%.
`COc1ccc(C(O)C(CN(C)C)CN(C)C)cc1` (stereo unspecified): the growth inhibition in assay [1] is -0.75%; in assay [2], -19.6%; in assay [3] it was 6.65%; in assay [4] it was 8.15%; in assay [5], 8.7%; in assay [6], 10.8%.
Take `COc1ccc(N=Nc2c(C)c(C#N)c(=S)n(C3OC(COC(C)=O)C(OC(C)=O)C(OC(C)=O)C3OC(C)=O)c2-c2ccccc2)cc1` (stereo unspecified): the growth inhibition is -8.55% in assay [1]; -8.9% in assay [2]; -20.6% in assay [3]; 9.05% in assay [4]; 8% in assay [5]; -5.1% in assay [6].
In the case of `Cc1cc(NS(=O)(=O)c2ccc(NC(NC(=O)C(C(F)(F)F)C(F)(F)F)(C(F)(F)F)C(F)(F)F)cc2)no1`, the growth inhibition in assay [1] is 1.4%; in assay [2], -18.1%; in assay [3] it was -24.9%; in assay [4], -8.4%; in assay [5] it was 10.6%; in assay [6], 0.55%.
As for `CCCCCCCCCCCCOc1ccc(Br)cc1`, the growth inhibition in assay [1] is 11.4%; in assay [2], 9.25%; in assay [3], 19%; in assay [4], -23.4%; in assay [5], -13.4%; in assay [6], 8.7%.
`Nc1ccc(C(=O)O)cn1`: the growth inhibition was -20.4% in assay [1]; -11.1% in assay [2]; 29.6% in assay [3]; -34.5% in assay [4]; 9.95% in assay [5]; -0.45% in assay [6].
Regarding `COc1ccc(C(=O)/C=C/C(C)=C/C=N/N(C)c2ccccc2)cc1`, the growth inhibition is 14% in assay [1]; 18.4% in assay [2]; -0.5% in assay [3]; -39.9% in assay [4]; 17.1% in assay [5]; 17.8% in assay [6].
On to `Cc1cccc(-n2c(CC#N)n[nH]c2=S)c1`, for which the growth inhibition in assay [1] was 21%; in assay [2], -21.8%; in assay [3], -0.4%; in assay [4] it was 3.15%; in assay [5], 5.2%; in assay [6], 5.45%.
Consider `Cc1cc(=O)[nH]c(N/N=C/c2ccco2)n1`, for which the growth inhibition is -20.8% in assay [1]; -48.8% in assay [2]; -16.8% in assay [3]; 6.75% in assay [4]; -33.8% in assay [5]; -15.3% in assay [6].
For the molecule `CSc1nc(SC)c(Cl)c(C(Cl)Cl)n1`, the growth inhibition in assay [1] is 32.2%; in assay [2], 59.2%; in assay [3], 68.8%; in assay [4], 7.3%; in assay [5] it was 74.8% (active); in assay [6], 75% (active).
In the case of `OC1CC2COCC2CC1O` (stereo unspecified), the growth inhibition in assay [1] is 22.6%; in assay [2], 1.7%; in assay [3], 11.1%; in assay [4], 6.9%; in assay [5], 4.4%; in assay [6] it was 10%.
As to `CC(=O)NCC(=O)O`, the growth inhibition in assay [1] is 3.7%; in assay [2], -8.75%; in assay [3] it was -35.1%; in assay [4] it was -7.1%; in assay [5], -9.6%; in assay [6] it was -10.1%.

For the origin of these results see PubChem BioAssay (NCI).
